# SRC2 inh: inhibits human steroid receptor coactivator 2; Q15596; HEK293 GAL4-SRC2 luciferase reporter, luminescence; inhibition, % at 9 µM; 370,000 compounds, 0.17% hits;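 active = inhibition above the mean inhibition of all tested compounds plus 3 SD, set per campaign, cut at about 52% in these data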;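 also: 0% = DMSO treated cells and 100% = cells given Gossypol at 36 µM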
# NR2F2 inh: inhibitors of human COUP-TFII (NR2F2); P24468; HEK293T NGFI-A luciferase reporter, luminescence; inhibition, % at 8.6 µM; 370,000 compounds, 0.7% hits; AID 686940;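 active = inhibition above a per-plate cutoff, mean inhibition of test wells between control levels plus 3 SD, cut at about 38% in these data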;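 also: cells cotransfected with COUP-TFII expression vector driving the NGFI-A reporter; 0% = median of COUP-TF2 test wells and 100% = reporter-only cells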
# Target sequence (P24468 whole entry, looked up): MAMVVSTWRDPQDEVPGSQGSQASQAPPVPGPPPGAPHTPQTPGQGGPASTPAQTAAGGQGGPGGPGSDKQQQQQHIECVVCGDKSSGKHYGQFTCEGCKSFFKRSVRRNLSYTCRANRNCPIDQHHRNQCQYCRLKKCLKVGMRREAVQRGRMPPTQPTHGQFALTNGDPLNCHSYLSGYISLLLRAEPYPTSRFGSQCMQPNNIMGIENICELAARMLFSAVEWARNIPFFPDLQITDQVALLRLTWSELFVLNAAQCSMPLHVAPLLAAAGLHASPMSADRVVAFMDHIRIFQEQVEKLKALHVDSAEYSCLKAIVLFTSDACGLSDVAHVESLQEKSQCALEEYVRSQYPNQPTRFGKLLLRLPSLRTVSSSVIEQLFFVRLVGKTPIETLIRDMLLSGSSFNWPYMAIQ
# Gli-Sufu antag: antagonists of Gli-Sufu signaling; Sufu-KO-LIGHT fibroblasts, Gli luciferase reporter luminescence; inhibition, % at 5 µM; 340,000 compounds, 0.74% hits; AID 588413;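 active = inhibition above about 55%, limit read from the data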;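 also: 0% = DMSO-treated cells and 100% = wells with medium but no cells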
# NR5A2 inv ag: inverse agonists of human LRH-1 (NR5A2) | HEK293T StAR-luciferase reporter, LRH-1 transfected, 24 h | inhibition, % at 3.6 µM | 360,000 compounds, 0.13% hits | AID 602396;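 active = inhibition above the mean inhibition of all tested compounds plus 3 SD, cut at about 73% in these data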;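 also: 0% = DMSO wells and 100% = reporter-only cells lacking LRH-1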
# NCOA1 inh: inhibitors of human steroid receptor coactivator 1 (SRC1). Q15788. 360,000 compounds, 0.12% hits. AID 588354. inhibition, % at 3.6 µM. HEK293 GAL4-SRC1 luciferase reporter, luminescence;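 active = inhibition above the campaign mean plus 3 SD, with each screening campaign given its own cutoff, cut at about 60% in these data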;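 also: 0% = DMSO treated cells and 100% = gossypol at 36 µM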
# SRC3 inh: human NCOA3 inhibition; Q9Y6Q9; HEK293 GAL4-SRC3 luciferase reporter, luminescence; inhibition, % at 3.6 µM; 360,000 compounds, 0.17% hits; AID 588352;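 active = inhibition above a per-campaign cutoff, the mean of all compounds plus 3 SD, cut at about 60% in these data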;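 also: 0% = DMSO-treated cells and 100% = gossypol-treated cells at 36 µM; higher means less SRC3-driven luciferase light from the GAL4 reporter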
# Gal4-VP16 ctr: inhibits VP16 reporter, flagging COUP-TFII antagonist hits | shares compounds with NR2F2 inh | HEK293 Gal4-VP16 luciferase reporter, luminescence | inhibition, % at 8.5 µM | 2,500 compounds, 25% hits; in the data active = inhibition above about 13%
# NR2F2 inh conf: COUP-TFII (NR2F2) inhibition, confirmation assay; HEK293 NGFI-A luciferase reporter, luminescence; 2,500 compounds, 45% hits; shares compounds with NR2F2 inh; inhibition, % at 8.5 µM;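 active = mean inhibition over three repeats above a set limit taken from the earlier primary screen, cut at about 38% in these data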;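 also: 100% = cells given the luciferase reporter alone without the COUP-TF2 vector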
# * hit, by the source's call; / = no result given. Most compounds without a hit are left out; they make up all but 1.2% or so of the library.
SMILES,SRC2 inh,NR2F2 inh,Gli-Sufu antag,NR5A2 inv ag,NCOA1 inh,SRC3 inh,Gal4-VP16 ctr,NR2F2 inh conf
CN(C)c1ccc(/C=C/c2ccncc2)cc1,-75.4,-15.1,-56.1,-107.2,-72.5,-70.5,/,/
O=S(=O)(c1ccc(Br)cc1)N1CCN(c2cc(-c3ccccc3)nc3ncnn23)CC1,/,/,9.9,15.6,6.7,15.2,/,/
O=C1CCC(C(=O)OCC(=O)c2ccccc2)N1 (stereo not drawn),4.5,-4.7,-5.4,-2.1,10.8,6.3,/,/
CSc1ccccc1CNc1nc(NCC2CC2)nc2ccsc12,19.7,52.8*,/,36.6,2.0,5.8,5.1,24.5
CCOC(=O)c1c(C)nn(-c2ccc(NC(=O)/C=C/C(=O)O)cc2)c1C,60.9*,65.1*,8.1,39.1,-64.8,51.3,36.4*,15.2
Cc1cc(NC(=O)CS(=O)(=O)c2cn(Cc3cccc(Br)c3)c3ccccc23)no1,4.3,47.5*,/,-8.3,-0.9,5.8,-4.1,0.3
CCOC(=O)c1cc(-c2ccc(C)cc2)n(CCC(=O)N2CCN(c3ccccn3)CC2)c1C,8.2,38.7*,38.6,11.3,-8.0,12.2,-6.2,8.4
CCC(C)NC(=S)Nc1ccccc1 (stereo not drawn),5.8,12.4,-18.8,21.6,-19.3,3.7,/,/
O=c1c2ccccc2nc(/C=C/c2cccnc2)n1CCc1ccccc1,5.7,44.4*,14.7,22.7,23.4,23.3,-6.1,4.2
Cc1cccc(C)c1NC(=O)Cn1nnc(-c2ccc(CN3CCC(C)CC3)cc2)n1,-28.8,-5.8,27.8,14.7,6.6,17.4,/,/
C=CCN1[C@H](CC(C)C)COc2cc(F)ccc2S1(=O)=O,23.7,-8.2,/,/,/,/,/,/
CCc1ccc(-c2cc(C(=O)N/N=C/c3c[nH]c4ccccc34)[nH]n2)cc1,-17.1,-36.1,-30.4,-94.3,-64.2,-61.4,/,/
O=C(CNc1cccc(S(=O)(=O)N2CCCC2)c1)Nc1ccc(C(F)(F)F)cc1,14.9,40.4*,33.5,13.9,-7.2,15.0,5.6,28.7
Cc1cccc(-n2ncc3c2CCCC3NC(=O)CN2CCOC2=O)c1C (stereo not drawn),-14.1,-15.3,-11.1,-6.8,0.0,18.9,/,/
OCCN(CCO)CC(O)COc1ccc(Br)cc1 (stereo not drawn),-23.2,-26.3,2.2,4.9,13.2,21.1,/,/
CN=C1S/C(=C\c2cc(C)n(-c3ccccc3F)c2C)C(=O)N1C,-1.3,49.7*,45.3,15.9,30.2,47.8,-67.9,30.3
COc1cc(CC(=O)Nc2cccc(S(=O)(=O)N(C)c3ccccc3)c2)cc(OC)c1OC,8.0,39.3*,3.8,20.0,-1.3,28.3,7.1,20.1
CNc1ccccc1C(C)(C)c1cc(-c2ccc(F)cc2)no1,0.8,44.6*,0.3,16.9,11.0,26.4,1.9,31.2
Cc1cccc(-n2ncc3c2CCCC3NC(=O)c2cccs2)c1C (stereo not drawn),5.5,43.8*,/,-3.8,2.7,6.5,-2.0,25.2
O=C(O)CCCN1C(=O)/C(=C\c2ccco2)SC1=S,46.9,44.0*,5.7,10.4,2.0,23.2,50.4*,35.9
Cc1ccc(C(=O)N2CCC(Oc3cccnc3)CC2)c(C)c1,6.3,-0.8,/,/,/,/,/,/
O=C(Nc1nc2ncccn2c1-c1ccccc1)c1ccc(F)cc1,4.8,0.4,/,/,/,/,/,/
CC(=O)Nc1ccc(NC2=C/C(=N/S(=O)(=O)c3cccs3)c3ccccc3C2=O)cc1,42.7,50.0*,-11.1,26.4,-3.9,80.3*,16.6*,22.8
Cc1nc(NCCc2cnc[nH]2)c2oc3ccccc3c2n1,8.9,-21.9,-1.9,0.4,1.0,4.5,/,/
CC1CCc2c(sc(NC(=O)CSc3ncn[nH]3)c2C#N)C1 (stereo not drawn),82.0*,85.9*,32.5,46.8,44.2,53.4,79.9*,84.1*
CC(C)OC(=O)[C@@H](Cc1ccccc1)N[C@H](/C=C/c1ccccc1)[C@@H](O)Cc1ccccc1,9.5,-17.4,/,/,/,/,/,/
COC(=O)C1=C(C)NC(C)=C(C(=O)OC)C(N2C(=O)CCC2=O)C1 (stereo not drawn),-21.4,-7.0,/,/,/,/,/,/
